The list is not random: actives were taken first. Their share in the collection is about 19%.
IL1B secr inh – inflammasome signaling inhibition, IL-1 beta readout; THP-1 LPS/ATP IL-1B secretion, AlphaLISA, 16 h; hits give low values; activity change, % at 57.5 µM; 4.7% of 360,000 active; AID 743279; in the data active = activity change below about -50%; inconclusive = mostly about -30% to -49%
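Secreted IL-1B measured by AlphaLISA bead assay after 16 h compound exposure of THP-1 cells; compounds (final up to 57.5 uM) added 1 h before LPS (250 ng/mL) and ATP (1.25 mM) stimulation; lower signal means less secretion.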
HT1080 IDH1KD tx – toxicity to HT-1080 IDH1 knockdown cells (counter line). HT-1080 IDH1 knockdown viability, ATP luminescence, 48 h. Potency, µM (titrated, usually from 46.1 µM), without a hit: at the highest dose activity, negative = toxicity, most hits filed as cytotoxic. 2% of 360,000 active. AID 686971;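 note: potency is the fitted concentration of half-maximal effect; 0% = DMSO wells and -100% = cell-free medium wells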
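After a 2 h attachment period, IDH1KD HT-1080 cells took pin-transferred compound for 48 h at 37 °C; ATP-based luminescence after 10 min room-temperature reagent incubation reported viability.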
TDP1 cell noCPT – qHTS for Inhibitors of human tyrosyl-DNA phosphodiesterase 1 (TDP1): qHTS in cells in absence of CPT | DT40 Tdp1-/- hTDP1 cells, no CPT, ATP luminescence, 48 h | Potency, µM (titrated, usually from 46.2 µM), for inactives: at the highest dose activity change, negative = growth inhibition, most hits filed as inhibitors | 15% of 420,000 active; note: potency is the fitted concentration of half-maximal effect; nearly all actives have a fitted effect of over 55% in size
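Compound effects on proliferation are scored in DT40 Tdp1-/-;hTDP1 cells in the absence of CPT. ATP levels (CellTiter-Glo luminescence) are recorded after a ≥48 hr, 37 °C incubation.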
HT1080NT lethal – kills 2HG-producing HT-1080-NT fibrosarcoma cells. HT-1080-NT fibrosarcoma viability, CellTiter-Glo ATP luminescence, 48 h. Potency, µM (series often up to 46.1 µM), for the others: top-dose activity, negative = less viability, actives largely listed as cytotoxic. 1.6% of 360,000 active. AID 686970;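 note: NT is the 2HG producing partner of a matched IDH1 knockdown line; potency is the fitted concentration of half-maximal effect; 0% = DMSO-treated cells and -100% = media-only wells without cells; nearly all actives have a fitted effect of over 55% in size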
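Luminescent CellTiter-Glo readout after 48 hours of compound exposure at 37 degrees C defined viability of HT-1080-NT cells. Activity was normalized to DMSO wells and cell-free media wells; concentration-response curves were fitted and assigned curve classes.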
DT40 TDP1 CPT – growth inhibition of DT40 Tdp1-/-;hTDP1 cells with camptothecin (screen for TDP1 inhibitors); chicken DT40 Tdp1-/-;hTDP1 cells + 20 nM CPT, ATP luminescence, 48 h; Potency, µM (highest dose often 46.2 µM), inactives show at the top dose activity change, negative = growth inhibition, hits mostly inhibitors; 12% of 420,000 active; note: potency is the fitted concentration of half-maximal effect; nearly all actives have a fitted effect of over 55% in size
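Cell growth measured by CellTiter-Glo luminescence after a minimum 48 h, 37 C compound exposure with 20 nM CPT in Tdp1-knockout DT40 cells stably expressing hTDP1, seeded 400/well; qHTS titration format.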
Active calls of the source: *; ? = inconclusive; . = no result given; [ ] = remark or other dose. Unless noted, calls come from the whole dose curve; as a rule, active = well fitted curve in the direction sought with a large enough effect; inconclusive = small, poorly fitted or top-dose-only effect, or another doubt; inactive = no such curve, though single readings can be large; an effect the other way counts as inactive or inconclusive. Unless noted, % is set by controls: 0 for no effect and ±100 for the full control effect.

SMILES	IL1B secr inh	HT1080 IDH1KD tx	TDP1 cell noCPT	HT1080NT lethal	DT40 TDP1 CPT
CN(Cc1c(F)cccc1Cl)C(=O)c1ccc(NC(=O)CC2SC(N3CCCC3)=NC2=O)cc1 (centres undefined)	-11	0%	18µM*	-1%	?
CC(C)(C)c1ccc(N2C(=O)CSC2c2cccnc2)cc1 (centres undefined)	13	-1%	8.2µM*	1%	?
Cc1nc2cc(NC(=O)[C@@H]3C[C@@H](Sc4ccccn4)CN3Cc3cccc(Cl)c3)ccc2s1	.	.	-22%	.	14%[9.04 µM]
O=C1N/C(=C/c2ccsc2)C(=O)N1c1ccccc1	-54*	12%	13%	25%	-1%
CC(C)(C)c1nc(CN2CCOCC2)ccc1O	5	10%	-17%	4%	-11%
O=C(COc1ccccc1[N+](=O)[O-])N(Cc1ccco1)c1ccccn1	.	.	-26%	.	-4%
Cc1ccc(C)c(CN2C[C@H](Sc3ccccn3)C[C@H]2C(=O)Nc2ccc3sc(C)nc3c2)c1	.	.	-10%	.	0%[9.04 µM]
COc1cc2nc(Cl)nc(NC(C)C)c2cc1OC	.	-10%	16µM*	-18%	14µM*
CC(C)[N+]1(C)C2CCC1CC(OC(=O)C(CO)c1ccccc1)C2 (centres undefined)	.	.	-11%	.	1%
COc1ccc(N2CCN(CCNC(=O)Nc3ccc([N+](=O)[O-])cc3OC)CC2)cc1	-18	-28%	23µM*	-2%	29µM*
Cc1cccc2sc(N(Cc3cccnc3)C(=O)COc3ccccc3)nc12	.	.	-13%	.	-25%
O=C(CN(CC1CCCO1)C(=O)CCC(=O)Nc1ccccn1)NCC1CCCO1 (centres undefined)	3	7%	-22%	1%	4%
CCCCN(CCCC)S(=O)(=O)c1ccc(NC(=O)c2cccs2)cc1	-85*	?	21µM*	?	26µM*
Cc1cc(C(=O)N2CCC2(C)C(=O)NCC(C)(C)C)nn1C (centres undefined)	17	28%	-1%	6%	11%
COc1cc2c(cc1OC)[C@@H](NC(=O)CCc1ccccc1)[C@H](O)C2	-5	9%	-3%	1%	?
COc1ccc(N2CCN(C(=O)CSc3nnc4c(C)cc5ccccc5n34)CC2)cc1	16	-2%	13µM*	-4%	16µM*
O=C(Nc1cccc2ncccc12)c1ccc(-c2ccc(Br)cc2)o1	59	?	23µM*	?	18µM*
CCC1CCc2c(sc(NC(=O)CSc3nc(-c4ccco4)cc(C(F)(F)F)n3)c2C#N)C1 (centres undefined)	-1	1%	-28%	8%	-22%
O=C(Nc1ccc(N2CCOCC2)cc1)c1ccc([N+](=O)[O-])o1	-96*	5.2µM*	12µM*	7.3µM*	5.2µM*
COc1ccc(CCNC(=O)c2ccc(Cl)c(S(=O)(=O)N(C)c3ccccc3)c2)cc1	?	-22%	16µM*	-11%	21µM*
COc1ccc(C(=O)CSc2nnc(CNC(=O)c3ccccc3)o2)cc1	36	-2%	-21%	-21%	?
COc1ccc(N2CCN(C(c3cccs3)C(C)NC(=O)c3ccc4c(c3)OCO4)CC2)cc1 (centres undefined)	8	-6%	21µM*	-10%	?
N#C/C(=C\c1ccccc1)C(=O)NCc1ccc(F)cc1	-98*	?	?	?	?
CCOC(=O)N1CCN(S(=O)(=O)c2ccc(C(=O)N(CCN(CC)CC)c3nc4c(C)cccc4s3)cc2)CC1	4	4%	-28%	-3%	?
O=c1[nH]c(=O)c2cc([N+](=O)[O-])cc([N+](=O)[O-])c2[nH]1	-74*	-11%	?	1%	?
SMILES	IL1B secr inh	HT1080 IDH1KD tx	TDP1 cell noCPT	HT1080NT lethal	DT40 TDP1 CPT
COC(=O)C1=C(C(=O)OC)[C@@H]2N(Cc3ccccc3)c3ccccc3[C@@]23C[C@@H](C(=O)OC)N(C(=O)CC(C)C)C3=N1	-7	5%	-57%	0%	-57%
Cc1[nH]c2ccc(-c3nnc(SCC(=O)N4CCCc5ccccc54)o3)cc2c1C	26	10%	?	0%	-25%
O=C(OCC(=O)N1CCOCC1)c1ccccc1OCc1ccccc1	-5	8%	0%	8%[9.24 µM]	-7%
COc1ccc(C2C(C(C)=O)=C(C)Nc3ncnn32)cc1 (centres undefined)	17	6%	1%	0%	17%
CCOc1ccccc1CNC(=O)CN1C(=O)C2CCCCN2c2ccc(C(=O)N(C)C)cc21 (centres undefined)	.	.	?	.	-24%
Cc1ccc(C)c(CS(=O)(=O)c2cn(CC(=O)N3CCC(C)CC3)c3ccccc23)c1	-18	0%	16µM*	5%	?
COC(=O)c1ccc(C(C(=O)NC2CCCCC2)N(Cc2ccc(F)cc2)C(=O)Cc2cccs2)cc1 (centres undefined)	-8	-29%	12µM*	-4%	9.2µM*
COc1ccccc1CNC(=O)CCCC(=O)n1nc(C)c2ccccc21	2	5%	4%	19%	-19%
CCc1ccc(S(=O)(=O)NCc2ccc(C(=O)NCCN(Cc3ccccc3)C(C)C)cc2)cc1	-12	16µM*	13µM*	?	21µM*
CCc1ccc(N2C=C(C(=O)OC)C(c3cccc4ccccc34)C(C#N)=C2N)cc1 (centres undefined)	-10	?	8.2µM*	?	13µM*
CCCc1nc(NC(=O)c2ccccc2)nc(NC(=O)c2ccccc2)n1	?	-23%	1%	-3%	?
Cc1ccc(NC(=O)CCC(=O)N/N=C/c2ccc([N+](=O)[O-])o2)cc1C	9	-1%	?	?	?
Cn1c(NCCCN2CCOCC2)nc2c1c(=O)n(Cc1ccc(Cl)cc1Cl)c(=O)n2C	11	-30%	?	-14%	23µM*
CSc1ccc(CNCCCSc2ncccn2)cc1	-68*	-16%	-22%	-7%	?
C=CCn1c(O)c(N=NC(=O)OCC)c2ccccc21	13	11%	?	9%	?
CCC(C)c1ccccc1NC(=O)COC(=O)C1=NN(c2ccccc2)C(=O)CC1 (centres undefined)	9	2%	-6%	6%	6%
O=C(/C=C/c1cccc(F)c1)N(c1ccccn1)C1CCCCC1	6	14%	?	14%	13µM*
O=C(CC(C(=O)O)c1ccc(Cl)cc1)c1ccccc1 (centres undefined)	2	11%	-17%	-1%	3%
Cc1ccccc1-c1cc(C(=O)NCc2ccc(OC(F)(F)F)cc2)nn1CC1CC(c2cccc([N+](=O)[O-])c2)=NO1 (centres undefined)	?	6%	18µM*	3%	16µM*
CCc1ccc(NC(=O)CSc2ccc(-c3ccccn3)nn2)cc1	265	-28%	23µM*	?	?
CCOc1ccccc1NC(=O)COc1coc(CN2CCCc3ccccc32)cc1=O	2	-10%	?	-7%	?
CN(CC(=O)Nc1ccc(F)cc1)C(=O)c1cccc(S(=O)(=O)N2CCN(c3ccc(F)cc3)CC2)c1	-16	?	13µM*	-15%	15µM*

Screens deposited in PubChem by National Center for Advancing Translational Sciences (NCATS).
